Results reported in PubChem BioAssay.
The source made the active and inactive calls.

Experiments:
[1] = tested on: Plasmodium falciparum Sir2 (PF13_0152, Sir2A); test: Plasmodium falciparum Sir2A binding compounds – biochemical, small-molecule microarray, 635 nm fluorescence, primary screen (AID 1098); details: fluorescence 635 nm, higher = more signal;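 also: score merges spot fluorescence intensity with its signal-to-noise ratio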
[2] = probe aDKK1 binding to arrayed compounds – biochemical, biotinylated probe, 635/667 nm fluorescence, primary screen (AID 1099); details: small-molecule microarray, higher = more signal;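 also: score merges 667nm spot fluorescence with signal to noise across triplicate slides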
[3] = probe aCHRDL2 binding to arrayed compounds – biochemical, biotinylated probe, 635/667 nm fluorescence, primary screen (AID 1100); details: small-molecule microarray, higher = more signal
[4] = change in splice reporter luminescence, either direction, cell-based, HEK293, spliceosome inhibition project, primary screen (AID 1101); details: HEK293 splicing luciferase reporter, 24 h, higher = more signal, called active from +8 up or from −8 down;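 also: HEK293 cells carrying a splicing-competent luciferase reporter gene; test concentration not given here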
[5] = biological target: Fibroblast growth factor 10 (Homo sapiens) (UniProt O15520); test: compounds binding fibroblast growth factor 10 – biochemical, small-molecule microarray, 635 nm fluorescence, primary screen (AID 1102); details: FGF10 binding, fluorescence 635 nm, higher = more signal
[6] = tested on: glycogen synthase kinase-3 (GSK3A per assay name; protocol says GSK3B); test: compounds binding glycogen synthase kinase-3 – biochemical, small-molecule microarray, 635 nm fluorescence, GSK3A, primary screen (AID 1103); details: fluorescence 635 nm, higher = more signal; also: the record names both GSK3A and GSK3B
[7] = biological target: Epidermal growth factor receptor (Homo sapiens) (UniProt P00533); test: compounds binding epidermal growth factor receptor – biochemical, small-molecule microarray, 635 nm fluorescence, primary screen (AID 1104); details: EGFR binding, higher = more signal;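 also: score merges 667 nm emission intensity with spot signal to noise over triplicate slides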
[8] = biological target: Follistatin-related protein 3 (Homo sapiens) (UniProt O95633); test: compounds binding follistatin-related protein 3 – biochemical, small-molecule microarray, 635 nm fluorescence, primary screen (AID 1105); details: FSTL3 binding, higher = more signal;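 also: score merges emission near 667 nm and signal to noise per printed spot across three slides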
[9] = biological target: Dickkopf-related protein 1 (Homo sapiens) (UniProt O94907); test: small molecules binding DKK1 protein – biochemical, small-molecule microarray, 635 nm fluorescence scan, primary screen (AID 1106); details: higher = more signal;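 also: score merges emission near 667 nm with signal to noise over three replicate slides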
[10] = tested on: Inhibin beta A chain (activin A); test: small molecules binding activin A – biochemical, small-molecule microarray, 635 nm fluorescence scan, primary screen (AID 1107); details: INHBA, higher = more signal;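 also: mouse activin A protein probed at 4.33 µg/mL on printed slides; score merges bound-protein fluorescence near 667 nm with spot signal-to-noise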
[11] = tested on: Human papillomavirus type 1a protein E7 (residues 44-93); test: small molecules binding HPV E7 44-93 – biochemical, small-molecule microarray, residues 44-93, 635 nm fluorescence, primary screen (AID 1108); details: fluorescence 635 nm, higher = more signal;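 also: E7 fragment applied at 1 µg/mL in TBST for 1 h at 4 C; score combines spot fluorescence with its signal to noise ratio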
[12] = hepatitis C replication reporter changes, two-sided – Huh7 cells, luciferase reporter, HCV replication inhibitor project, primary screen (AID 1109); details: Huh7 HCV replicon luciferase reporter, 48 h; higher = more signal;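 also: huh7 hepatoma cells harbouring a luciferase neomycin HCV replicon reporter; luciferase luminescence as measure of HCV replicon replication; test concentration not given here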
[13] = biological target: Left-right determination factor 2 (Homo sapiens) (UniProt O00292); test: small molecules binding LEFTY2 protein – biochemical, small-molecule microarray, 635 nm fluorescence scan, primary screen (AID 1110); details: higher = more signal
[14] = biological target: Calmodulin-1 (Homo sapiens) (UniProt P0DP23); test: small molecules binding calmodulin-1 with EGTA – biochemical, small-molecule microarray, Cy5-labelled CALM1, profiling panel (AID 1111); details: Cy5-CALM1 binding fluorescence, higher = more signal;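 also: labelled calmodulin applied in Tris saline Tween buffer holding calcium plus EGTA and DTT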
[15] = biological target: Calmodulin-1 (Homo sapiens) (UniProt P0DP23); test: small molecules binding Ca-loaded calmodulin-1 – biochemical, small-molecule microarray, Cy5-labelled CALM1, plus calcium, artefact control for SMM control-protein annotation, profiling panel (AID 1112); details: Cy5-CALM1 binding fluorescence, higher = more signal;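 also: score merges spot fluorescence with signal to noise from triplicate slides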
[16] = probe aWnt5a binding to arrayed compounds – biochemical, biotinylated probe, 635/667 nm fluorescence, primary screen (AID 1113); details: small-molecule microarray, higher = more signal;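 also: score merges 667 nm fluorescence intensity with signal-to-noise per printed feature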
[17] = probe aShh binding to arrayed compounds – biochemical, biotinylated probe, 635/667 nm fluorescence, primary screen (AID 1114); details: small-molecule microarray, higher = more signal;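 also: probe is biotin-labelled aShh protein from a stem cell growth factor screen; measures binding of labelled protein to compounds printed on the slide; score merges feature fluorescence at 667 nm with signal-to-noise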
[18] = probe aNog binding to arrayed compounds – biochemical, biotinylated probe, 635/667 nm fluorescence, primary screen (AID 1115); details: small-molecule microarray, higher = more signal;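 also: probe is biotinylated aNog protein used at 0.15 µg/mL for 1 h at 4 C; z-score combines 667 nm fluorescence of each spot with its signal to noise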
[19] = biological target: Torsin-1A-interacting protein 1 (Homo sapiens) (UniProt Q5JTV8); test: compound microarray binding of lysate hLAP1 – cell lysate, small-molecule microarray, COS7 lysate, 635/667 nm fluorescence, primary screen (AID 1116); details: 635 nm fluorescence, higher = more signal
[20] = biological target: Alpha-bungarotoxin (Bungarus multicinctus) (UniProt P60615); test: compounds binding labelled alpha-BTX control protein – biochemical, small-molecule microarray, Alexa647 label, 635/667 nm fluorescence, artefact control for SMM control protein annotation, profiling panel (AID 1117); details: alpha-BTX-A647 binding fluorescence, higher = more signal
Chain of Alpha-bungarotoxin (Bungarus multicinctus) (P60615 whole entry, looked up): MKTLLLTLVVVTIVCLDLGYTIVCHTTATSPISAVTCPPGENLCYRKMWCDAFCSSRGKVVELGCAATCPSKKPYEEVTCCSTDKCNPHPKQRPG

Chain of Torsin-1A-interacting protein 1 (Homo sapiens) (Q5JTV8 whole entry, looked up): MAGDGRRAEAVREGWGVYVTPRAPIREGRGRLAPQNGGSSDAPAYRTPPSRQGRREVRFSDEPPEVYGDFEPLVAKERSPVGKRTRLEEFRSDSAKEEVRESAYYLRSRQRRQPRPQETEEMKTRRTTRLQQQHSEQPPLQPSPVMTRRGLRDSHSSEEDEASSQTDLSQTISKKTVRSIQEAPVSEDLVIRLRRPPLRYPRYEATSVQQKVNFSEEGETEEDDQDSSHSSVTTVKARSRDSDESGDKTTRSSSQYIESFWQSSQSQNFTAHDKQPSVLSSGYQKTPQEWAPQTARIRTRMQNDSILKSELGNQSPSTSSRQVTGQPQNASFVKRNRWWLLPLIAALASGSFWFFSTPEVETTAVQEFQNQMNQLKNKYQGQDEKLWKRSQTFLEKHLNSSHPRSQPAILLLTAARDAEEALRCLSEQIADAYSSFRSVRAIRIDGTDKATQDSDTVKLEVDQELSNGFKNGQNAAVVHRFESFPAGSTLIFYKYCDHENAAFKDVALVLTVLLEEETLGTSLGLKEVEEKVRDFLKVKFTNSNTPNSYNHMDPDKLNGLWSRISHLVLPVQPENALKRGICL
Chain of Left-right determination factor 2 (Homo sapiens) (O00292 whole entry, looked up): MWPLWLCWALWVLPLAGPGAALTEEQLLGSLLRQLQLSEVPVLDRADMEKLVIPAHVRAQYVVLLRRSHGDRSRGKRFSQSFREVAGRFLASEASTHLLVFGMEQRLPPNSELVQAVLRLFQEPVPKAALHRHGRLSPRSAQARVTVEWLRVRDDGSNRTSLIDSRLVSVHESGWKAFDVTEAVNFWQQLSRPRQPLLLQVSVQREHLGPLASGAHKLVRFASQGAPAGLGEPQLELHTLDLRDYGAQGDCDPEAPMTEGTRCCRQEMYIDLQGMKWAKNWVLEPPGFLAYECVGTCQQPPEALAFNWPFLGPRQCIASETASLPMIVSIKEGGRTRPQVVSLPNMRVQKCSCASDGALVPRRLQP
Chain of Fibroblast growth factor 10 (Homo sapiens) (O15520 whole entry, looked up): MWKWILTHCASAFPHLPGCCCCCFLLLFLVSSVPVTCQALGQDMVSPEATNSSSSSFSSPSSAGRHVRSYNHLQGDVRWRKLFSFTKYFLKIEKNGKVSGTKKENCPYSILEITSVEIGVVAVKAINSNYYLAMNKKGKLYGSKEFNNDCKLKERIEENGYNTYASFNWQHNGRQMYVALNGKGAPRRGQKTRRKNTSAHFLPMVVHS
Chain of Dickkopf-related protein 1 (Homo sapiens) (O94907 whole entry, looked up): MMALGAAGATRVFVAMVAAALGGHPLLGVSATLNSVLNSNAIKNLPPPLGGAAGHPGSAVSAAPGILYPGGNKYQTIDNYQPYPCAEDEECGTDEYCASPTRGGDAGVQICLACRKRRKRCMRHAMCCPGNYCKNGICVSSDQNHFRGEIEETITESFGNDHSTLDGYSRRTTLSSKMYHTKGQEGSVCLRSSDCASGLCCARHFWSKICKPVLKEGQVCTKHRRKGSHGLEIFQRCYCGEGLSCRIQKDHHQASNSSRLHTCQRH
Chain of Follistatin-related protein 3 (Homo sapiens) (O95633 whole entry, looked up): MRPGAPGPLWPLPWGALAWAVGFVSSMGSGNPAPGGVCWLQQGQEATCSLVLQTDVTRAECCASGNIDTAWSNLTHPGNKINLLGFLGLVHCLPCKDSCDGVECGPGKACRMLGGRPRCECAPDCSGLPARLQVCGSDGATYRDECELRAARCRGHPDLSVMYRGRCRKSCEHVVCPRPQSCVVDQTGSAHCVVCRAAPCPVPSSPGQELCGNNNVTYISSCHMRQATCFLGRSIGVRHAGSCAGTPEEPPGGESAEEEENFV
Chain of Epidermal growth factor receptor (Homo sapiens) (P00533 whole entry, looked up): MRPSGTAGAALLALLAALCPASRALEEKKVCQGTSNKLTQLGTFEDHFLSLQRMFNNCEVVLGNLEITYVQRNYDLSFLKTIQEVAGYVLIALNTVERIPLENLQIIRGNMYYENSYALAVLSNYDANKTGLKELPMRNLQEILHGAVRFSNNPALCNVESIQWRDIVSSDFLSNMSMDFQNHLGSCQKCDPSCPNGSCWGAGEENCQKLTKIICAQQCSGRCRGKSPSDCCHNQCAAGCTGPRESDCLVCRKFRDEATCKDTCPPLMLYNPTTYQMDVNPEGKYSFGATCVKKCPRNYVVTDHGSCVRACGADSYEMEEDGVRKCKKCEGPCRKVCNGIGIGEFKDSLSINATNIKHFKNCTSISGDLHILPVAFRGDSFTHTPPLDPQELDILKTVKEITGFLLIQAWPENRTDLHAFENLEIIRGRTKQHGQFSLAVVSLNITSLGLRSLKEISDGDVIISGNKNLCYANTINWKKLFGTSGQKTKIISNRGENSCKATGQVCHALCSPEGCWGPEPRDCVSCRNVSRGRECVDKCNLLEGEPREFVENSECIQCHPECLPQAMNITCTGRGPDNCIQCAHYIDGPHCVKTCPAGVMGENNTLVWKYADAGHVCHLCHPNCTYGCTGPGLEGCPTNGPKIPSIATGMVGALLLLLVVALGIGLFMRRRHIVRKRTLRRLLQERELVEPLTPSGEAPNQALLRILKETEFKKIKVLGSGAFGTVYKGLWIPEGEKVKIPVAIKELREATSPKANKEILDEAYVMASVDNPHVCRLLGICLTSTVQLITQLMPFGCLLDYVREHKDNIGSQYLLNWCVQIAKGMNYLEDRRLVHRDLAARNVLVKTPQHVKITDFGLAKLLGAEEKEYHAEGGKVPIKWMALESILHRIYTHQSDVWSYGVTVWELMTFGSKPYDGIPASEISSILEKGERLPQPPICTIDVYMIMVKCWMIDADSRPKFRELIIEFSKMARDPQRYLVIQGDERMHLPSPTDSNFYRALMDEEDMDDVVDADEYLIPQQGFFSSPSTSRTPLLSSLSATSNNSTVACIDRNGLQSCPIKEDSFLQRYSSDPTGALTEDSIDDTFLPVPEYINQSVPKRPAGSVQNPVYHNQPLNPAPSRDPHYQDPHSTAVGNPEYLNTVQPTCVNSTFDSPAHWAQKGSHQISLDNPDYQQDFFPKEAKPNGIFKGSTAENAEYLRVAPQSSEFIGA

| Structure (SMILES) | composite z-score [1] | composite z-score [2] | composite z-score [3] | z-score [4] | composite z-score [5] | composite z-score [6] | composite z-score [7] | composite z-score [8] | composite z-score [9] | composite z-score [10] | composite z-score [11] | z-score [12] | composite z-score [13] | composite z-score [14] | composite z-score [15] | composite z-score [16] | composite z-score [17] | composite z-score [18] | composite z-score [19] | composite z-score [20] |
| --- | --- | --- | --- | --- | --- | --- | --- | --- | --- | --- | --- | --- | --- | --- | --- | --- | --- | --- | --- | --- |
| O=C1[C@]2(CO)C=C(Br)[C@@H](C[C@@H]2c2ccccc2)[C@@]12CO2 | 0.628 | 0.0144 | 0.0065 | 0.359 (inactive) | 0.208 | -0.626 | -0.135 | 0.419 | 0.357 | 0.263 | -0.728 | -3.08 | 0.218 | -0.567 | -0.322 | -0.0165 | -0.221 | -0.158 | -0.563 | -0.0487 |
| COCC1=C2[C@@H](CCc3ccccc3)OB(O)C[C@@H]2[C@@H]2C(=O)N(Cc3ccccc3)C(=O)[C@@H]2C1 | 0.174 | -0.143 | -0.188 | 0.161 (inactive) | 0.628 | 0.197 | 0.388 | 0.191 | 0.249 | 0.728 | -0.0734 | -0.895 | 0.0192 | -0.222 | -0.112 | -0.0242 | -0.214 | 0.362 | -0.448 | 1.19 |
| COCCOC(=O)N1C(=O)[C@@]2(c3ccccc31)[C@H](c1ccc(O)cc1)N1[C@H](c3ccccc3)[C@H](c3ccccc3)OC(=O)[C@H]1[C@@H]2C(=O)N1CCc2cc(OC)c(OC)cc2C1 | 1.25 | 0.203 | 0.404 | -0.832 (inactive) | 1.36 | 0.92 | 0.869 | 1.03 | 0.84 | 0.451 | 0.607 | -1.47 | 1.01 | 0.889 | 0.579 | -0.0819 | -0.214 | -0.533 | 0.811 | 0.789 |
| O=C1C[C@@](C(=O)NC2CC2)(c2ccc([N+](=O)[O-])cc2)[C@@H](c2ccc(CO)cc2)N1CC12CC3CC(CC(C3)C1)C2 | 1.3 | -0.0801 | 0.782 | -1.42 (inactive) | 0.474 | 0.612 | 0.1 | 0.925 | 0.253 | 0.571 | 0.869 | -2.39 | -0.523 | 0.557 | -0.0787 | -0.0751 | -0.147 | 0.11 | 0.471 | 0.601 |
| COCCOC(=O)N1C(=O)[C@@]2(c3cc(C#CCNC(N)=O)ccc31)[C@H](C(=O)N1CCc3cc(OC)c(OC)cc3C1)[C@H]1C(=O)O[C@H](c3ccccc3)[C@H](c3ccccc3)N1[C@@H]2c1ccc(OCCO)cc1 | 1.06 | -0.0141 | -0.053 | -0.0304 (inactive) | 1.28 | -0.08 | 0.528 | 1.17 | 0.529 | 0.886 | 0.581 | -0.45 | 0.556 | 0.432 | -0.178 | -0.0236 | 0.0637 | -0.794 | 0.5 | 0.399 |
| [N-]=[N+]=NCc1ccccc1C[C@]1(C(=O)O)N=C(c2ccc(OCCCO)cc2)O[C@H]1c1ccccc1CN=[N+]=[N-] | 1.07 | 0.804 | 1.01 | -1.17 (inactive) | 0.126 | 0.421 | -0.125 | 0.541 | -0.742 | 0.458 | 1.43 | -1.21 | -0.524 | 1.74 | 0.411 | -0.0792 | -0.0146 | 1.16 | 0.978 | 1.68 |
| Cc1ccc([C@H]2C(C(=O)O)=C[C@@H](C)N2S(=O)(=O)c2ccc(C)cc2)cc1 | 1.23 | 0.353 | 0.841 | 0.709 (inactive) | -0.564 | -0.107 | -0.19 | -0.525 | -1.13 | 1.02 | 0.801 | 0.537 | -0.942 | 1 | 0.0248 | -0.0478 | 0.0062 | -0.0827 | 0.917 | 1.57 |
| CC(C)NC(=O)[C@@H]1c2ccccc2C(=O)N(Cc2ccccc2)[C@H]1c1ccc(CO)cc1 | 1.62 | 0.652 | 1.11 | 0.00875 (inactive) | 0.462 | 0.263 | -1.41 | -0.942 | -1.05 | -0.212 | -1.8 | -0.777 | -1.06 | -0.472 | 0.477 | 0.115 | -0.214 | -0.647 | 1.57 | 0.181 |
| CC(=O)NCCCC[C@@H]1NC(=O)[C@@H]2C[C@H](C(=O)NCCCCCCNC(=O)CS)[C@H](c3ccc(O)cc3)N2C1=O | 1.18 | -0.194 | 0.52 | 0.584 (inactive) | -0.37 | -0.0984 | -0.755 | -0.353 | -0.233 | -0.989 | 1.07 | 0.391 | -0.746 | 0.725 | 0.31 | -0.211 | -0.0643 | -0.158 | 1.15 | 1.36 |
| COCCOC(=O)N1C(=O)[C@@]2(c3cc(C#CCNC(N)=O)ccc31)[C@H](C(=O)N1CCN(c3ncccn3)CC1)[C@H]1C(=O)O[C@H](c3ccccc3)[C@H](c3ccccc3)N1[C@@H]2c1ccccc1OCCO | 1.2 | 0.265 | 0.714 | -0.619 (inactive) | 1.13 | 0.0685 | 0.736 | 1.24 | 1.7 | 1.02 | 1.38 | -1.05 | 0.877 | 0.97 | 0.264 | 0.0375 | 0.175 | -0.319 | 0.82 | 0.904 |
| C=C(COC)C(=O)CC[C@H](OC(C)=O)c1cccc(OCCO)c1 | -0.443 | -0.305 | -0.0122 | -0.637 (inactive) | 1.06 | 0.121 | -0.92 | -0.249 | -0.118 | 0.35 | -0.76 | -0.574 | -0.729 | -0.779 | -0.773 | -0.124 | 0.111 | -0.0428 | 0.8 | 1.24 |
| C=CCOC(=O)[C@H]1[C@@H]2C(=O)O[C@@H](c3ccccc3)[C@@H](c3ccccc3)N2[C@@H](c2ccc(OCCOC(=O)[C@@H]3C[C@@H]4C(=O)NCC(=O)N4[C@@H]3c3ccc(O)cc3)cc2)[C@]12C(=O)Nc1ccccc12 | 1.24 | -0.206 | -0.167 | -1.15 (inactive) | 1.14 | 1.19 | 0.457 | 1.34 | 0.535 | 0.217 | 0.919 | -1.34 | 0.733 | 0.325 | 0.0637 | -0.0573 | -0.0192 | -0.0216 | 0.609 | -0.195 |
| [N-]=[N+]=NCc1ccccc1[C@H]1OC(c2ccc(OCCCO)cc2)=N[C@@]1(CCS(=O)(=O)c1ccccc1)C(=O)N1CCOCC1 | 1.26 | 1.19 | 1.31 | -0.0598 (inactive) | 1.17 | 0.239 | 0.267 | 1.13 | -0.0445 | 1 | 1.44 | -1.27 | 0.402 | 2.58 | 0.786 | 0.242 | 0.356 | 2.25 | 3.34 | 2.59 |
| CCOC(=O)C[C@H]1[C@H](OC(=O)c2ccc(-c3ccccc3)cc2)[C@@H](NC(=O)c2ccc3ccccc3c2)c2cc(OCCCO)ccc2N1C(=O)Cc1ccc(OC)cc1 | -0.517 | -0.0669 | -0.269 | -0.334 (inactive) | -0.383 | 0.247 | -0.245 | 0.368 | -0.416 | 0.487 | 0.758 | -0.983 | 0.0216 | 0.868 | 0.171 | -0.001 | 0.151 | -0.0209 | 0.15 | 0.0773 |
| C=CCC(OC(C)=O)[C@@H]1[C@@H](N(Cc2cccc3ccccc23)C(=O)c2cccc3ccccc23)c2cc(OCCCO)ccc2N1C(=O)c1ccc2ccccc2n1 (stereo not given in full) | -0.0758 | -0.095 | 0.181 | -0.202 (inactive) | 0.635 | 0.0702 | -0.0538 | 0.256 | -0.501 | 1.45 | -0.316 | 1.21 | 0.146 | -0.301 | 0.117 | -0.208 | -0.138 | 0.151 | -0.117 | -0.198 |
